Results on eight compounds are retold here after PubChem BioAssay.

Assay [1] relates to Human papillomavirus type 1a protein E7 (residues 44-93). Briefly: small molecules binding HPV E7 44-93 – biochemical, small-molecule microarray, residues 44-93, 635 nm fluorescence, primary screen (AID 1108).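 Also: E7 fragment applied at 1 µg/mL in TBST for 1 h at 4 C; score combines spot fluorescence with its signal to noise ratio.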 Conditions: fluorescence 635 nm, higher = more signal.
Assay [2] is described as follows: hepatitis C replication reporter changes, two-sided – Huh7 cells, luciferase reporter, HCV replication inhibitor project, primary screen (AID 1109).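 Also: huh7 hepatoma cells harbouring a luciferase neomycin HCV replicon reporter; luciferase luminescence as measure of HCV replicon replication; test concentration not given here.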 Conditions: Huh7 HCV replicon luciferase reporter, 48 h; higher = more signal. (Reporter assays use an easily measured gene product as a stand-in for the process of interest.)
Assay [3] addresses Left-right determination factor 2 (Homo sapiens) (UniProt O00292). Nature of the assay: small molecules binding LEFTY2 protein – biochemical, small-molecule microarray, 635 nm fluorescence scan, primary screen (AID 1110). Conditions: higher = more signal.
The target of assay [4] is Calmodulin-1 (Homo sapiens) (UniProt P0DP23). Briefly: small molecules binding calmodulin-1 with EGTA – biochemical, small-molecule microarray, Cy5-labelled CALM1, profiling panel (AID 1111).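 Also: labelled calmodulin applied in Tris saline Tween buffer holding calcium plus EGTA and DTT.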 Conditions: Cy5-CALM1 binding fluorescence, higher = more signal.
Assay [5] shares this target. Nature of the assay: small molecules binding Ca-loaded calmodulin-1 – biochemical, small-molecule microarray, Cy5-labelled CALM1, plus calcium, artefact control for SMM control-protein annotation, profiling panel (AID 1112).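 Also: score merges spot fluorescence with signal to noise from triplicate slides.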 Conditions: Cy5-CALM1 binding fluorescence, higher = more signal.
A short description of assay [6]: probe aWnt5a binding to arrayed compounds – biochemical, biotinylated probe, 635/667 nm fluorescence, primary screen (AID 1113).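 Also: score merges 667 nm fluorescence intensity with signal-to-noise per printed feature.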 Conditions: small-molecule microarray, higher = more signal.
Assay [7] in a line: probe aShh binding to arrayed compounds – biochemical, biotinylated probe, 635/667 nm fluorescence, primary screen (AID 1114).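 Also: probe is biotin-labelled aShh protein from a stem cell growth factor screen; measures binding of labelled protein to compounds printed on the slide; score merges feature fluorescence at 667 nm with signal-to-noise.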 Conditions: small-molecule microarray, higher = more signal.
A short description of assay [8]: probe aNog binding to arrayed compounds – biochemical, biotinylated probe, 635/667 nm fluorescence, primary screen (AID 1115).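 Also: probe is biotinylated aNog protein used at 0.15 µg/mL for 1 h at 4 C; z-score combines 667 nm fluorescence of each spot with its signal to noise.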 Conditions: small-molecule microarray, higher = more signal.
Assay [9] concerns the target Torsin-1A-interacting protein 1 (Homo sapiens) (UniProt Q5JTV8). Nature of the assay: compound microarray binding of lysate hLAP1 – cell lysate, small-molecule microarray, COS7 lysate, 635/667 nm fluorescence, primary screen (AID 1116). Conditions: 635 nm fluorescence, higher = more signal.
The target in assay [10] is Alpha-bungarotoxin (Bungarus multicinctus) (UniProt P60615). Briefly: compounds binding labelled alpha-BTX control protein – biochemical, small-molecule microarray, Alexa647 label, 635/667 nm fluorescence, artefact control for SMM control protein annotation, profiling panel (AID 1117). Conditions: alpha-BTX-A647 binding fluorescence, higher = more signal.
Sequence of Alpha-bungarotoxin (Bungarus multicinctus) (P60615 whole entry, looked up): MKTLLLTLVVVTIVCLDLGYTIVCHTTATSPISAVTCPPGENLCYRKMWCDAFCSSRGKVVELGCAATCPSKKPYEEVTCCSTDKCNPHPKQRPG
Assay [11] addresses Albumin (Bos taurus) (UniProt P02769). Briefly: compounds binding labelled BSA control protein – biochemical, small-molecule microarray, Alexa647 label, 635/667 nm fluorescence, artefact control for SMM control protein annotation, profiling panel (AID 1118).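 Also: score merges 667 nm emission intensity and signal-to-noise per printed compound spot.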 Conditions: BSA-A647 binding, fluorescence 635 nm, higher = more signal.
Assay [12] can be described thus: probe aXIP binding to arrayed compounds – biochemical, NeuroSMM set, 635/667 nm fluorescence, primary screen (AID 1119).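 Also: probe is the protein aXip251-270 applied at 1 µg/mL to compound-printed slides; binding of probe to printed compounds measured as 667 nm fluorescence plus signal to noise.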 Conditions: small-molecule microarray, higher = more signal, called active from +8 up or from −8 down.
Assay [13] is described as follows: probe aNOTCH3 binding on compound microarray – biochemical, small-molecule microarray, 635/667 nm fluorescence, primary screen (AID 1120).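 Also: probe is a biotin-tagged antibody raised against NOTCH3 rather than NOTCH3 protein; score merges spot fluorescence near 667 nm with spot signal to noise.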 Conditions: higher = more signal.
Assay [14] in a line: probe aNOTCH2 binding on compound microarray – biochemical, small-molecule microarray, 635/667 nm fluorescence, primary screen (AID 1121).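 Also: score merges feature fluorescence read at 667 nm with its signal to noise.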 Conditions: higher = more signal.
Assay [15] deals with Carbonic anhydrase 2 (Homo sapiens) (UniProt P00918). Nature of the assay: compounds binding carbonic anhydrase 2 – biochemical, small-molecule microarray, Alexa647-labelled CAII, profiling panel (AID 1122). Conditions: CAII-A647 binding fluorescence, higher = more signal.
The nature of assay [16]: COS7 lysate on small-molecule microarray, probe aHis, 635 nm (AID 1123).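 Also: z-score combines 667nm fluorescence intensity with signal-to-noise per printed compound spot.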 Conditions: COS7 cell lysate, fluorescence, higher = more signal.
The nature of assay [17]: probe aLAP1 signal on lysate-treated microarray – cell lysate, small-molecule microarray, COS7 lysate, primary screen (AID 1124).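 Also: lysate comes from COS7 cells expressing LAP1 and is applied at 0.3 µg/mL; score merges spot fluorescence near 667 nm with signal-to-noise over triplicate slides.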 Conditions: probe aLAP1, fluorescence, higher = more signal.
In assay [18] the test system is Sam68 (KHDRBS1). Nature of the assay: compounds binding KHDRBS1 protein – biochemical, small-molecule microarray, 635 nm fluorescence, primary screen (AID 1125).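 Also: score merges 667 nm channel intensity with signal to noise over triplicate slides.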 Conditions: higher = more signal.
In assay [19] the test system is Chordin-like protein 2 (CHRDL2). Briefly: compounds binding chordin-like 2 – biochemical, small-molecule microarray, 635 nm fluorescence, primary screen (AID 1126).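 Also: printed compound slides probed with Chrdl2 protein at 4 µg/mL for 1 h at 4 C; score merges 667 nm emission intensity with signal to noise over three replicate slides.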 Conditions: fluorescence 635 nm, higher = more signal.
For assay [20], the target named is Concanavalin-A (Canavalia ensiformis) (UniProt P02866). Briefly: compounds binding concanavalin A lectin – biochemical, small-molecule microarray, Alexa647 label, 635 nm, artefact control for SMM control protein annotation, primary screen (AID 1127).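 Also: z combines 667 nm emission intensity with signal-to-noise across three replicate slides.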 Conditions: ConA-A647 binding fluorescence, higher = more signal.
Sequence of Concanavalin-A (Canavalia ensiformis) (P02866 whole entry, looked up): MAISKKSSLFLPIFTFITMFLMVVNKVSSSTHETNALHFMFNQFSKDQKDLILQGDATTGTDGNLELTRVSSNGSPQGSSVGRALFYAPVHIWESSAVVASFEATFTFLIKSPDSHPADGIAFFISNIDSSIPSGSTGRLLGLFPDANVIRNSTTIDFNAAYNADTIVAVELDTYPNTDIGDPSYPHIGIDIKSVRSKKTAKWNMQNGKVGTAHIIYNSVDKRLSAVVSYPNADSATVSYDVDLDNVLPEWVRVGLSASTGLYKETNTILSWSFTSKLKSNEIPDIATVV

Active and inactive are the calls of the source.

Sequence of Albumin (Bos taurus) (P02769 whole entry, looked up): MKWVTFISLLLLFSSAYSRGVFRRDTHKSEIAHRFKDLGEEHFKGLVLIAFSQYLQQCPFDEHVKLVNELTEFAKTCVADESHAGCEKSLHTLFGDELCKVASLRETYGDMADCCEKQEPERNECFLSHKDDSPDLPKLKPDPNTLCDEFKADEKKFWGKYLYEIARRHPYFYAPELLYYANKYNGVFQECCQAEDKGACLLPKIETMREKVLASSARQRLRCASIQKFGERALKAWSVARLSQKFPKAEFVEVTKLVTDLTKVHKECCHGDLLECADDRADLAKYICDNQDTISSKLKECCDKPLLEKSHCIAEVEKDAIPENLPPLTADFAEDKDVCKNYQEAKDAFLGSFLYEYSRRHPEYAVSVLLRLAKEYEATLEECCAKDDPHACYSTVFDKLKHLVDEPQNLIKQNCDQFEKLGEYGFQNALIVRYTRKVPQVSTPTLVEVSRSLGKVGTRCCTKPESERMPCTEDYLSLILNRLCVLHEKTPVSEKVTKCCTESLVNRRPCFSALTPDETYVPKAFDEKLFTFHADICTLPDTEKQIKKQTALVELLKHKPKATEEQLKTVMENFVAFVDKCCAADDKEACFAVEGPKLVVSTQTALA
Sequence of Left-right determination factor 2 (Homo sapiens) (O00292 whole entry, looked up): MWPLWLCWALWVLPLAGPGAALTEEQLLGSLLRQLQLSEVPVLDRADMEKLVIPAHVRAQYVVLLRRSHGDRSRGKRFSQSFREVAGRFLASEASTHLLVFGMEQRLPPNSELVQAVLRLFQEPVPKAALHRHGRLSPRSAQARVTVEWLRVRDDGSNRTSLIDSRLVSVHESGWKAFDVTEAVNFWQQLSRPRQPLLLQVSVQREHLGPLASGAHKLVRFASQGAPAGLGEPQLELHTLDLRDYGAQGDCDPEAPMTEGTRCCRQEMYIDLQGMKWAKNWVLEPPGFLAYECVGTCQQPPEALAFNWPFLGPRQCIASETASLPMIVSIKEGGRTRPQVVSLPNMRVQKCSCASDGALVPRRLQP
Sequence of Torsin-1A-interacting protein 1 (Homo sapiens) (Q5JTV8 whole entry, looked up): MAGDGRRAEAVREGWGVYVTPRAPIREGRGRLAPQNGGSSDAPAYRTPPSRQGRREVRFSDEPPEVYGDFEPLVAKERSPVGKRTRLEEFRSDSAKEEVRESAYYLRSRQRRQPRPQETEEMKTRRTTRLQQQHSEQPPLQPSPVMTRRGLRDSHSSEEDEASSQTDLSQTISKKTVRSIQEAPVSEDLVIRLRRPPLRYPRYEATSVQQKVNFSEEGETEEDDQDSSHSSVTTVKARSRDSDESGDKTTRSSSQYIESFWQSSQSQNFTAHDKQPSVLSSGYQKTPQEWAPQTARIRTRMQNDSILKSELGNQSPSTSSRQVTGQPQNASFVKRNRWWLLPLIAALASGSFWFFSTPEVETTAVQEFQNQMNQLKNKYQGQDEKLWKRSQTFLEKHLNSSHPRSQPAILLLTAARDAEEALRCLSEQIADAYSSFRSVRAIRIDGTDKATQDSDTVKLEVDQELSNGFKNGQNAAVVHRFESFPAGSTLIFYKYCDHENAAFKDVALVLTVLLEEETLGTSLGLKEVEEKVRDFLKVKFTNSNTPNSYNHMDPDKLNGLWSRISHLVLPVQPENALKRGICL

With `COCCCNC(=O)[C@@]1(C)c2ccccc2C(=O)N(c2ccc(C)cn2)[C@H]1c1ccc(CO)cc1`, the composite z-score in [1] is -0.588; in assay [3], -0.877; in assay [4] it was -0.949; in [5], -1.12; in [6], -0.172; in assay [7] it was 0.283. The composite z-score in assay [8] is -0.911; in assay [9], 1.69; in [10], -1.65; in assay [11] it was 0.537; in [13], -0.463; in assay [14], -0.135. The composite z-score in assay [15] is 0.789; in assay [16], -0.317; in [17], 0.406; in assay [18], -0.225; in assay [19] it was -0.889; in [20], -0.731. This compound also showed a z-score in assay [2] of -0.0063. In [12], the composite Z-score is -0.333 (inactive).

Regarding `COc1ccc([Si](C)(C)[C@H]2[C@H](CC(=O)N3CCC[C@H]3CO)O[C@@]3(C(=O)N(Cc4ccc(N5C(=O)c6cccc7cccc5c67)cc4)c4ccccc43)[C@@H]2C)cc1`, the composite z-score in assay [1] is 1.14; in assay [3], 0.758; in assay [4], 0.325; in assay [5] it was -0.544; in assay [6], -0.0944; in [7] it was 0.151. Also, the composite z-score in assay [8] was 0.473; in [9], 0.585; in assay [10], 2.05; in assay [11] it was 0.121; in [13] it was 0.171; in [14], -0.146. The composite z-score in [15] worked out at 0.409; in assay [16], 1.23; in [17], 0.206; in assay [18], 1.29; in assay [19] it was 0.634; in [20], 1.13. In addition, the z-score in [2] is -1.96. Also, the composite Z-score in assay [12] was 0.829 (inactive).

Take `O=C1O[C@H](c2ccccc2)[C@H](c2ccccc2)N2[C@H]1[C@@H](C(=O)N1CCCCCCC1)[C@]1(C(=O)Nc3ccc(C#CCCO)cc31)[C@H]2c1ccc(OCCO)cc1`: the composite z-score turned out to be 1.62 in [1]; 1.72 in assay [3]; 3.04 in [4]; 1.63 in [5]; 1.65 in assay [6]; 2.49 in assay [7]. Further, the composite z-score stood at 3.39 in assay [8]; 5.44 in [9]; 4.88 in assay [10]; 0.853 in assay [11]; 2.34 in assay [13]; 1.12 in assay [14]. The composite z-score in assay [15] is 1.11; in assay [16], 5.12; in assay [17], 1.12; in assay [18], 1.37; in assay [19] it was 1.62; in assay [20], 1.19. Further, in assay [2], the z-score is -1.64. Also, the composite Z-score in [12] was 10.2 (active).

Regarding `COc1ccccc1CN1C(=O)c2ccccc2[C@](Cc2ccccc2I)(C(=O)NCCN2CCOCC2)[C@@H]1c1ccc(CO)cc1`, the composite z-score in assay [1] was 1.36; in assay [3] it was 1.01; in assay [4], 0.688; in assay [5] it was -0.768; in assay [6], -0.0118; in assay [7], -0.144. Moreover, the composite z-score in assay [8] was -0.0746; in assay [9] it was 0.488; in assay [10], 1.19; in assay [11], 0.655; in assay [13] it was 0.0629; in assay [14] it was -0.0288. Also, the composite z-score in assay [15] was 0.646; in assay [16], 1.71; in [17], 1.01; in [18], 1.29; in assay [19], 0.617; in [20], 1.1. This compound yielded a z-score in [2] of -2.96. Besides, the composite Z-score in assay [12] was -0.0337 (inactive).

Turning to `Cc1ccc(S[C@]2(C(=O)NCC(C)C)CC(=O)N(C3CCCCC3)[C@@H]2c2ccc(CO)cc2I)cc1`, the composite z-score was 1.35 in [1]; 0.261 in [3]; 1.73 in [4]; 0.549 in [5]; 0.02 in assay [6]; -0.188 in [7]. Moreover, the composite z-score was -0.471 in [8]; 0.703 in assay [9]; 0.0462 in assay [10]; 0.812 in [11]; -0.246 in [13]; -0.0862 in [14]. The composite z-score was 0.637 in assay [15]; 1.51 in assay [16]; 0.738 in assay [17]; 1.28 in [18]; -0.0402 in [19]; 0.88 in assay [20]. In addition, in [2], the z-score was -2.6. Further, the composite Z-score in assay [12] is 0.209 (inactive).

With `CN(C)C(=O)[C@@]1(CCC(=O)OC(C)(C)C)COC(c2ccc(OCCCO)cc2)=N1`, the composite z-score is 1.08 in assay [1]; -1.04 in assay [3]; 0.38 in [4]; 0.816 in assay [5]; -0.127 in assay [6]; 0.261 in assay [7]. The composite z-score in [8] is 1.52; in [9], 1.54; in assay [10] it was 0.728; in [11], 0.655; in assay [13], -0.119; in assay [14], -0.0508. For the same compound, the composite z-score in [15] was 0.841; in assay [16] it was 3.29; in assay [17], 0.723; in assay [18], 0.502; in assay [19] it was -1.46; in [20] it was 0.673. This compound yielded a z-score in assay [2] of -0.594. Further, the composite Z-score in assay [12] is 0.142 (inactive).

`COc1cccc(C[C@H]2C[C@@H](CO[Si](C(C)C)(C(C)C)C(C)C)N3C(=O)[C@]4(C(C)=O)O[C@]23[C@H]2C(=O)N(C)C(=O)[C@H]24)c1`: the composite z-score in [1] is 1.01; in assay [3], 0.717; in assay [4], 0.293; in [5] it was -0.23; in assay [6], -0.0721; in assay [7] it was 0.138. For the same compound, the composite z-score is -0.158 in assay [8]; 0.102 in assay [9]; 0.866 in [10]; 0.614 in assay [11]; -0.0647 in assay [13]; -0.148 in assay [14]. Further, the composite z-score is -0.0064 in [15]; 0.0217 in [16]; -0.274 in assay [17]; 1.14 in assay [18]; 0.403 in assay [19]; 0.98 in [20]. In addition, in assay [2], the z-score was -3.15. Also, the composite Z-score in [12] was -0.12 (inactive).

As for `COC(=O)[C@]1(Cc2ccccc2CN=[N+]=[N-])N=C(c2ccc(OCCCO)cc2)O[C@@H]1c1ccccc1CN=[N+]=[N-]`, the composite z-score in [1] is 0.0068; in assay [3], -0.624; in assay [4] it was -0.11; in [5], -0.271; in [6], -0.0346; in assay [7] it was 0.246. Further, the composite z-score was 0.589 in [8]; 1.39 in [9]; 1.48 in assay [10]; -0.204 in assay [11]; -0.0984 in assay [13]; -0.0079 in assay [14]. Moreover, the composite z-score in assay [15] amounted to 0.651; in assay [16], 1.75; in [17] it was 0.838; in assay [18], 0.877; in [19], 0.31; in assay [20], 0.951. In assay [2], this compound came in with a z-score of -2.91. In addition, the composite Z-score in assay [12] was -0.206 (inactive).
